Structures can show the parent of a compound that is named as a salt. ± gives the standard deviation of the averaged measurements.
How the values were obtained:
Test in all cases: growth (OD600 after 10 h); higher = more growth (less inhibition)
[1] = tested on: E. coli TESEC Alr+ wild-type control; conditions: compound 0.1 mM; raw OD600 reference: median of DMSO wells 0.241, cell-free background 0.041
Procedure: (§1)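 TESEC Mtb Alr E. coli, or the Alr+ wild-type control, in 384-well plates with Prestwick library compounds at 0.1 mM and 1% DMSO, across arabinose induction levels of 1E3 to 1E7 nM. Growth is read as OD600 after 10 h at 37 °C in triplicate biological replicates.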

E. coli TESEC Mtb Alr [2] = conditions: compound 0.1 mM
Procedure: as §1

E. coli TESEC Mtb Asd = conditions: compound 0.1 mM
Procedure: (§2)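 TESEC E. coli strains in which the native enzyme is deleted and replaced by arabinose-inducible Mtb Asd, DapB, CysH or TrpD, each grown in its selective medium. Strains were screened against the Prestwick library at 0.1 mM and 1% DMSO in 384-well format at low and high arabinose induction. Growth is read as OD600 after 10 h in triplicate.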

E. coli TESEC Mtb DapB = conditions: compound 0.1 mM
Procedure: as §2

[3] = tested on: E. coli TESEC Alr+ wild-type control; conditions: compound 0.1 mM; raw OD600 reference: median of DMSO wells 0.49, cell-free background 0.052
Procedure: (§3)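 TESEC Mtb Alr E. coli (ΔaraC ΔtolC ΔentC Δalr ΔdadX, arabinose-inducible Mtb Alr) or the Alr+ wild-type control strain, grown in defined M9-fructose medium without D-alanine in 96-well plates with Prestwick library compounds at 0.1 mM and 1% DMSO. Low Alr induction is 0.1 µM arabinose and high induction is 10 mM arabinose.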

E. coli TESEC Mtb Alr [4] = conditions: compound 0.1 mM; remark: listed apart in the source
Procedure: as §3

[5] = arabinose 1000 nM, raw OD600 reference: median of DMSO wells 0.294, cell-free background 0.041
[6] = arabinose 10000 nM, raw OD600 reference: median of DMSO wells 0.264, cell-free background 0.041
[7] = arabinose 100000 nM, raw OD600 reference: median of DMSO wells 0.201, cell-free background 0.041
[8] = arabinose 1000000 nM, raw OD600 reference: median of DMSO wells 0.193, cell-free background 0.041
[9] = arabinose 10000000 nM, raw OD600 reference: median of DMSO wells 0.146, cell-free background 0.041
[10] = arabinose induction (level): High, raw OD600 reference: median of DMSO wells 0.331, cell-free background 0.041
[11] = arabinose induction (level): Low, raw OD600 reference: median of DMSO wells 0.417, cell-free background 0.041
[12] = arabinose induction (level): High, raw OD600 reference: median of DMSO wells […], cell-free background 0.041
[13] = arabinose induction (level): Low, raw OD600 reference: median of DMSO wells 0.227, cell-free background 0.041
[14] = arabinose 100 nM, raw OD600 reference: median of DMSO wells 0.413, cell-free background 0.052
[15] = arabinose 10000000 nM, raw OD600 reference: median of DMSO wells […], cell-free background 0.052

Compound | growth [1] | growth (E. coli TESEC Mtb Alr [2]; [5]) | growth (E. coli TESEC Mtb Alr [2]; [6]) | growth (E. coli TESEC Mtb Alr [2]; [7]) | growth (E. coli TESEC Mtb Alr [2]; [8]) | growth (E. coli TESEC Mtb Alr [2]; [9]) | growth (E. coli TESEC Mtb Asd; [10]) | growth (E. coli TESEC Mtb Asd; [11]) | growth (E. coli TESEC Mtb DapB; [12]) | growth (E. coli TESEC Mtb DapB; [13]) | growth [3] | growth (E. coli TESEC Mtb Alr [4]; [14]) | growth (E. coli TESEC Mtb Alr [4]; [15])
CCOC(=O)C1=C[C@]2(CC)CCCN3CCc4c(n1c1ccccc41)[C@@H]32 [Vinpocetine] | 0.216 ± 0.0075 | 0.271 ± 0.015 | 0.25 ± 0.0089 | 0.184 ± 0.015 | 0.145 ± 0.005 | 0.143 ± 0.0046 | 0.232 ± 0.0031 | 0.379 ± 0.069 | 0.164 ± 0.0032 | 0.191 ± 0.0094 | 0.557 ± 0.044 | 0.4094 ± 0.0032 | 0.337 ± 0.016
O=C(O)c1cn(C2CC2)c2cc(N3CCNCC3)c(F)cc2c1=O [Ciprofloxacin hydrochloride monohydrate] | 0.0408 ± 0.00053 | 0.0398 ± 0.0012 | 0.0399 ± 0.0009 | 0.0402 ± 0.0002 | 0.0391 ± 0.00026 | 0.0402 ± 0.00036 | 0.0484 ± 0.0012 | 0.0498 ± 0.001 | 0.049 ± 0.00046 | 0.0712 ± 0.04 | 0.0505 ± 0.0005 | 0.0528 ± 0.00085 | 0.0527 ± 0.0033
COc1ccc(C2CNC(=O)C2)cc1OC1CCCC1 (stereo not drawn) [Rolipram] | 0.209 ± 0.0078 | 0.275 ± 0.012 | 0.29 ± 0.0047 | 0.177 ± 0.0086 | 0.198 ± 0.012 | 0.14 ± 0.0022 | 0.373 ± 0.044 | 0.425 ± 0.047 | 0.211 ± 0.0056 | 0.217 ± 0.0081 | 0.623 ± 0.011 | 0.4 ± 0.013 | 0.311 ± 0.019
CC(=O)N(CC(O)CN(C(C)=O)c1c(I)c(C(=O)NCC(O)CO)c(I)c(C(=O)NCC(O)CO)c1I)c1c(I)c(C(=O)NCC(O)CO)c(I)c(C(=O)NCC(O)CO)c1I (stereo not drawn) [Iodixanol] | 0.235 ± 0.0081 | 0.303 ± 0.015 | 0.26 ± 0.0054 | 0.182 ± 0.022 | 0.177 ± 0.0052 | 0.1415 ± 0.00091 | 0.358 ± 0.082 | 0.421 ± 0.015 | 0.206 ± 0.0036 | 0.215 ± 0.043 | 0.537 ± 0.093 | 0.406 ± 0.013 | 0.334 ± 0.0038
NC[C@@H]1O[C@H](O[C@H]2[C@@H](O)[C@H](O[C@@H]3[C@@H](O)[C@H](N)C[C@H](N)[C@H]3O[C@H]3O[C@H](CO)[C@@H](O)[C@H](O)[C@H]3N)O[C@@H]2CO)[C@H](N)[C@@H](O)[C@@H]1O [Paromomycin sulfate] | 0.251 ± 0.0064 | 0.327 ± 0.0078 | 0.275 ± 0.0073 | 0.19 ± 0.0041 | 0.19 ± 0.013 | 0.163 ± 0.0039 | 0.496 ± 0.0058 | 0.447 ± 0.027 | 0.195 ± 0.0097 | 0.26 ± 0.034 | 0.535 ± 0.089 | 0.405 ± 0.014 | 0.333 ± 0.0043
CC1(C)[C@H](C(=O)O)N2C(=O)C[C@H]2S1(=O)=O [Sulbactam] | 0.241 ± 0.0052 | 0.305 ± 0.0083 | 0.263 ± 0.0075 | 0.244 ± 0.009 | 0.202 ± 0.015 | 0.165 ± 0.01 | 0.39 ± 0.029 | 0.438 ± 0.016 | 0.2 ± 0.006 | 0.225 ± 0.025 | 0.533 ± 0.06 | 0.409 ± 0.0061 | 0.361 ± 0.011
Cc1[nH]cnc1CN1CCc2c(c3ccccc3n2C)C1=O [Alosetron hydrochloride] | 0.197 ± 0.0093 | 0.26 ± 0.0044 | 0.233 ± 0.014 | 0.225 ± 0.0049 | 0.178 ± 0.008 | 0.1498 ± 0.001 | 0.287 ± 0.076 | 0.263 ± 0.027 | 0.196 ± 0.017 | 0.262 ± 0.041 | 0.563 ± 0.075 | 0.387 ± 0.012 | 0.289 ± 0.0097
c1ccc([C@H]2CN3CCSC3=N2)cc1 [Levamisole hydrochloride] | 0.253 ± 0.0028 | 0.286 ± 0.0062 | 0.279 ± 0.005 | 0.209 ± 0.017 | 0.186 ± 0.0053 | 0.142 ± 0.0042 | 0.364 ± 0.033 | 0.428 ± 0.026 | 0.182 ± 0.0088 | 0.214 ± 0.023 | 0.511 ± 0.054 | 0.413 ± 0.0046 | 0.353 ± 0.019
CC(=O)Nc1ccc(OCC(O)CNC(C)C)cc1 (stereo not drawn) [Practolol] | 0.244 ± 0.0047 | 0.307 ± 0.0096 | 0.257 ± 0.0077 | 0.229 ± 0.04 | 0.19 ± 0.016 | 0.145 ± 0.0028 | 0.408 ± 0.04 | 0.424 ± 0.027 | 0.177 ± 0.0065 | 0.22 ± 0.025 | 0.643 ± 0.039 | 0.402 ± 0.014 | 0.361 ± 0.0065
CC(C)(Oc1ccc(CCNC(=O)c2ccc(Cl)cc2)cc1)C(=O)O [Bezafibrate] | 0.249 ± 0.0031 | 0.296 ± 0.0036 | 0.237 ± 0.0024 | 0.208 ± 0.028 | 0.163 ± 0.0041 | 0.138 ± 0.0072 | 0.237 ± 0.074 | 0.298 ± 0.021 | 0.184 ± 0.012 | 0.216 ± 0.013 | 0.483 ± 0.015 | 0.43 ± 0.0059 | 0.322 ± 0.019
CC(=O)NCCCS(=O)(=O)O [Acamprosate calcium] | 0.233 ± 0.004 | 0.2868 ± 0.0017 | 0.242 ± 0.0043 | 0.202 ± 0.026 | 0.1706 ± 0.0011 | 0.142 ± 0.0039 | 0.259 ± 0.079 | 0.309 ± 0.033 | 0.212 ± 0.031 | 0.229 ± 0.028 | 0.472 ± 0.035 | 0.409 ± 0.01 | 0.35 ± 0.025
COc1ccc(C(=O)c2ccccc2O)c(O)c1 [Dioxybenzone] | 0.125 ± 0.0069 | 0.116 ± 0.0049 | 0.124 ± 0.0053 | 0.107 ± 0.005 | 0.085 ± 0.0034 | 0.107 ± 0.0014 | 0.261 ± 0.022 | 0.197 ± 0.0098 | 0.183 ± 0.014 | 0.23 ± 0.016 | 0.355 ± 0.014 | 0.352 ± 0.05 | 0.152 ± 0.014
CNC(C)CCC=C(C)C (stereo not drawn) [Isometheptene mucate] | 0.259 ± 0.012 | 0.314 ± 0.0099 | 0.266 ± 0.011 | 0.21 ± 0.025 | 0.177 ± 0.0051 | 0.1478 ± 0.0012 | 0.228 ± 0.035 | 0.397 ± 0.096 | 0.22 ± 0.0027 | 0.246 ± 0.018 | 0.51 ± 0.055 | 0.405 ± 0.017 | 0.314 ± 0.02
C[C@@H]1CCC[C@H](C)N1NC(=O)c1ccc(Cl)c(S(N)(=O)=O)c1 [Clopamide] | 0.235 ± 0.0084 | 0.294 ± 0.02 | 0.251 ± 0.0061 | 0.217 ± 0.022 | 0.173 ± 0.0061 | 0.135 ± 0.002 | 0.283 ± 0.036 | 0.354 ± 0.031 | 0.199 ± 0.01 | 0.225 ± 0.0079 | 0.581 ± 0.048 | 0.419 ± 0.011 | 0.345 ± 0.015
NS(=O)(=O)c1cc2c(cc1Cl)NCNS2(=O)=O [Hydrochlorothiazide] | 0.245 ± 0.0063 | 0.282 ± 0.019 | 0.255 ± 0.006 | 0.234 ± 0.011 | 0.166 ± 0.0054 | 0.14 ± 0.0039 | 0.367 ± 0.053 | 0.408 ± 0.031 | 0.201 ± 0.013 | 0.244 ± 0.027 | 0.448 ± 0.062 | 0.41 ± 0.014 | 0.367 ± 0.019
CN1CCN(C2=Nc3cc(Cl)ccc3Nc3ccccc32)CC1 [Clozapine] | 0.156 ± 0.008 | 0.206 ± 0.0044 | 0.242 ± 0.0072 | 0.178 ± 0.011 | 0.1 ± 0.0026 | 0.154 ± 0.0034 | 0.143 ± 0.018 | 0.293 ± 0.0055 | 0.17 ± 0.0049 | 0.205 ± 0.0082 | 0.502 ± 0.044 | 0.41 ± 0.0084 | 0.32 ± 0.011

— the supplement of paper PMC9262897, “Low-cost anti-mycobacterial drug discovery using engineered E. coli” (Nature Communications, 2022)
